Measured values from publication PMC9911399, “Two distinct binding modes provide the RNA-binding protein RbFox with extraordinary sequence specificity”.
Positions count from the first letter of the chain named. The full ranking holds about 16,000 sequences; the median of “ka relative to ugcaugu” is about 0.096, and the highest 2% start at about 0.35. This excerpt belongs to a sample that is enriched for the highest values.

T1: RBFOX1 RRM RbFoxmut (Fox-RRM*) (Homo sapiens, UniProt Q9NWB1 109-208, R118D;E147R;N151S;E152T)
T1 sequence: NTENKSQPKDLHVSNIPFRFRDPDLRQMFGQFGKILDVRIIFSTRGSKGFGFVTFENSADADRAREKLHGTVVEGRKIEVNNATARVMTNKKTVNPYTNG

B1: AUCUGAU (DNA:RNA)
RNA: GGGAGACCGGAAUUCAGAUUGUCCAUCUGAUUUAAAUCCCGUCGUAGCCACCA
DNA 1: CAATCTGAATTCCGGTCTCCC
DNA 2: TGGTGGCTACGACGGGATT
B2: UCGGCUA (DNA:RNA)
RNA: GGGAGACCGGAAUUCAGAUUGUCCUCGGCUAUUAAAUCCCGUCGUAGCCACCA
DNA 1: CAATCTGAATTCCGGTCTCCC
DNA 2: TGGTGGCTACGACGGGATT
B3: AAGGAAC (DNA:RNA)
RNA: B1 RNA with U26A, C27G, U28G, G29A, U31C
DNA 1: CAATCTGAATTCCGGTCTCCC
DNA 2: TGGTGGCTACGACGGGATT
B4: GCCACUG (DNA:RNA)
RNA: B2 RNA with U25G, G27C, G28A, A31G
DNA 1: CAATCTGAATTCCGGTCTCCC
DNA 2: TGGTGGCTACGACGGGATT
B5: AAGCCCU (DNA:RNA)
RNA: B1 RNA with U26A, C27G, U28C, G29C, A30C
DNA 1: CAATCTGAATTCCGGTCTCCC
DNA 2: TGGTGGCTACGACGGGATT
B6: CGAACAU (DNA:RNA)
RNA: B1 RNA with A25C, U26G, C27A, U28A, G29C
DNA 1: CAATCTGAATTCCGGTCTCCC
DNA 2: TGGTGGCTACGACGGGATT
B7: GCCGAGU (DNA:RNA)
RNA: B1 RNA with A25G, U26C, U28G, G29A, A30G
DNA 1: CAATCTGAATTCCGGTCTCCC
DNA 2: TGGTGGCTACGACGGGATT
B8: CUUGAUA (DNA:RNA)
RNA: B2 RNA with U25C, C26U, G27U, C29A
DNA 1: CAATCTGAATTCCGGTCTCCC
DNA 2: TGGTGGCTACGACGGGATT
B9: AGCGCUC (DNA:RNA)
RNA: B2 RNA with U25A, C26G, G27C, A31C
DNA 1: CAATCTGAATTCCGGTCTCCC
DNA 2: TGGTGGCTACGACGGGATT
B10: ACCCAAG (DNA:RNA)
RNA: B1 RNA with U26C, U28C, G29A, U31G
DNA 1: CAATCTGAATTCCGGTCTCCC
DNA 2: TGGTGGCTACGACGGGATT
B11: GUGAAUG (DNA:RNA)
RNA: B2 RNA with U25G, C26U, G28A, C29A, A31G
DNA 1: CAATCTGAATTCCGGTCTCCC
DNA 2: TGGTGGCTACGACGGGATT
B12: GUGAAUU (DNA:RNA)
RNA: B1 RNA with A25G, C27G, U28A, G29A, A30U
DNA 1: CAATCTGAATTCCGGTCTCCC
DNA 2: TGGTGGCTACGACGGGATT
B13: GUGUGAA (DNA:RNA)
RNA: B1 RNA with A25G, C27G, U31A
DNA 1: CAATCTGAATTCCGGTCTCCC
DNA 2: TGGTGGCTACGACGGGATT
B14: AAAUCUU (DNA:RNA)
RNA: B1 RNA with U26A, C27A, G29C, A30U
DNA 1: CAATCTGAATTCCGGTCTCCC
DNA 2: TGGTGGCTACGACGGGATT
B15: UGAGAAU (DNA:RNA)
RNA: B1 RNA with A25U, U26G, C27A, U28G, G29A
DNA 1: CAATCTGAATTCCGGTCTCCC
DNA 2: TGGTGGCTACGACGGGATT
B16: GCUUAUG (DNA:RNA)
RNA: B2 RNA with U25G, G27U, G28U, C29A, A31G
DNA 1: CAATCTGAATTCCGGTCTCCC
DNA 2: TGGTGGCTACGACGGGATT
B17: CCUACGU (DNA:RNA)
RNA: B2 RNA with U25C, G27U, G28A, U30G, A31U
DNA 1: CAATCTGAATTCCGGTCTCCC
DNA 2: TGGTGGCTACGACGGGATT
B18: CACCCGC (DNA:RNA)
RNA: B1 RNA with A25C, U26A, U28C, G29C, A30G, U31C
DNA 1: CAATCTGAATTCCGGTCTCCC
DNA 2: TGGTGGCTACGACGGGATT
B19: UACUGGU (DNA:RNA)
RNA: B1 RNA with A25U, U26A, A30G
DNA 1: CAATCTGAATTCCGGTCTCCC
DNA 2: TGGTGGCTACGACGGGATT
B20: UGGAGAC (DNA:RNA)
RNA: B1 RNA with A25U, U26G, C27G, U28A, U31C
DNA 1: CAATCTGAATTCCGGTCTCCC
DNA 2: TGGTGGCTACGACGGGATT
B21: CGGAUGC (DNA:RNA)
RNA: B2 RNA with U25C, C26G, G28A, C29U, U30G, A31C
DNA 1: CAATCTGAATTCCGGTCTCCC
DNA 2: TGGTGGCTACGACGGGATT
B22: CGGACUG (DNA:RNA)
RNA: B2 RNA with U25C, C26G, G28A, A31G
DNA 1: CAATCTGAATTCCGGTCTCCC
DNA 2: TGGTGGCTACGACGGGATT
B23: UGGAGUG (DNA:RNA)
RNA: B2 RNA with C26G, G28A, C29G, A31G
DNA 1: CAATCTGAATTCCGGTCTCCC
DNA 2: TGGTGGCTACGACGGGATT
B24: UGGACUG (DNA:RNA)
RNA: B2 RNA with C26G, G28A, A31G
DNA 1: CAATCTGAATTCCGGTCTCCC
DNA 2: TGGTGGCTACGACGGGATT
B25: UGGAUCC (DNA:RNA)
RNA: B2 RNA with C26G, G28A, C29U, U30C, A31C
DNA 1: CAATCTGAATTCCGGTCTCCC
DNA 2: TGGTGGCTACGACGGGATT
B26: GGAUCCG (DNA:RNA)
RNA: B1 RNA with A25G, U26G, C27A, G29C, A30C, U31G
DNA 1: CAATCTGAATTCCGGTCTCCC
DNA 2: TGGTGGCTACGACGGGATT
B27: UGGAGAG (DNA:RNA)
RNA: B1 RNA with A25U, U26G, C27G, U28A, U31G
DNA 1: CAATCTGAATTCCGGTCTCCC
DNA 2: TGGTGGCTACGACGGGATT
B28: UGGAUGC (DNA:RNA)
RNA: B2 RNA with C26G, G28A, C29U, U30G, A31C
DNA 1: CAATCTGAATTCCGGTCTCCC
DNA 2: TGGTGGCTACGACGGGATT
B29: CGGAGUG (DNA:RNA)
RNA: B2 RNA with U25C, C26G, G28A, C29G, A31G
DNA 1: CAATCTGAATTCCGGTCTCCC
DNA 2: TGGTGGCTACGACGGGATT
B30: UGGAUCG (DNA:RNA)
RNA: B2 RNA with C26G, G28A, C29U, U30C, A31G
DNA 1: CAATCTGAATTCCGGTCTCCC
DNA 2: TGGTGGCTACGACGGGATT
B31: UGGAUGG (DNA:RNA)
RNA: B2 RNA with C26G, G28A, C29U, U30G, A31G
DNA 1: CAATCTGAATTCCGGTCTCCC
DNA 2: TGGTGGCTACGACGGGATT

target: T1, RBFOX1 RRM RbFoxmut (Fox-RRM*); assay: EMSA; HiTS-Eq, 1 nM pool, 10 min; buffer printed only for the single-RNA assays: 10 mM Tris pH 7.5, 150 mM NaCl, 3.4 mM EDTA, 0.001% NP-40, 30 C; conditions: tags: His6 N-terminal (pET28a); label: 5' 32P
Method in brief: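 Purified RbFox RRM, wild type or mutant, was incubated for 10 min in 50 µL with 1 nM of a 5′-radiolabelled RNA pool carrying 7 randomized nucleotides, whose flanks were annealed to DNA oligonucleotides, over a series of increasing protein concentrations. Unbound RNA was resolved on 8% native PAGE, cut out, reverse-transcribed, barcoded by PCR and sequenced on an Illumina HiSeq 2500. Relative association constants were derived from changes in read counts for each RNA species versus the control reaction and normalised to the cognate motif.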

Binder | binding signal
B1 | 0.0592 KA relative to UGCAUGU
B2 | 0.106 KA relative to UGCAUGU
B3 | 0.057 KA relative to UGCAUGU
B4 | 0.101 KA relative to UGCAUGU
B5 | 0.0868 KA relative to UGCAUGU
B6 | 0.0626 KA relative to UGCAUGU
B7 | 0.123 KA relative to UGCAUGU
B8 | 0.134 KA relative to UGCAUGU
B9 | 0.0471 KA relative to UGCAUGU
B10 | 0.0886 KA relative to UGCAUGU
B11 | 1.45 KA relative to UGCAUGU
B12 | 0.118 KA relative to UGCAUGU
B13 | 0.132 KA relative to UGCAUGU
B14 | 0.0581 KA relative to UGCAUGU
B15 | 0.092 KA relative to UGCAUGU
B16 | 0.142 KA relative to UGCAUGU

Binder | binding signal
B17 | 0.146 KA relative to UGCAUGU
B18 | 0.0852 KA relative to UGCAUGU
B19 | 0.103 KA relative to UGCAUGU
B20 | 0.0876 KA relative to UGCAUGU
B21 | 0.189 KA relative to UGCAUGU
B22 | 0.353 KA relative to UGCAUGU
B23 | 0.45 KA relative to UGCAUGU
B24 | 0.418 KA relative to UGCAUGU
B25 | 0.211 KA relative to UGCAUGU
B26 | 0.153 KA relative to UGCAUGU
B27 | 0.108 KA relative to UGCAUGU
B28 | 0.438 KA relative to UGCAUGU
B29 | 0.198 KA relative to UGCAUGU
B30 | 0.597 KA relative to UGCAUGU
B31 | 0.332 KA relative to UGCAUGU
